The record followed here is PubChem BioAssay (NCI).

The panel holds about 83,000 compounds, 20% with a hit somewhere; the sample as a whole holds those more often.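 Method: cells in 96-well plates; compound added at one concentration; 48 h incubation; percent growth measured; values under 10 scored active.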 Values without a mark were called inactive. The source made the active and inactive calls.

Some test systems named below: HCT-15 colon; HT29 colon; SNB-75 CNS; SNB-19 CNS; U251 CNS; PC-3 prostate; SK-MEL-5 melanoma; UACC-62 melanoma; LOX IMVI melanoma; SK-MEL-28 melanoma; SK-MEL-2 melanoma; SN12C renal; TK-10 renal; ACHN renal; CAKI-1 renal; CCRF-CEM leukemia; MOLT-4 leukemia; UO-31 renal; EKVX NSCLC; A498 renal.
Assay in all cases: NCI-60 one-dose screen, 48 h (100 = growth as untreated, 0 = no growth, -100 = all killed)
Common to all, as to details: 10 µM unless noted

Turning to `C=C(C)[C@@H]1CC[C@]2(CN)CC[C@]3(C)[C@H](CC[C@@H]4[C@@]5(C)CCCNC(C)(C)[C@@H]5CC[C@]43C)[C@@H]12`, the growth with HCT-15 colon was -92.4% (active); in the assay with HT29 colon, -85.8% (active); in the assay on SNB-75 CNS, -27.7% (active); in the assay with SNB-19 CNS, -58.5% (active); with U251 CNS it was -89.7% (active); with PC-3 prostate, -10.5% (active). The growth with SK-MEL-5 melanoma is -9.72% (active); in the assay with UACC-62 melanoma, 29%; with LOX IMVI melanoma, -98.3% (active); in the assay on SK-MEL-28 melanoma, -28.3% (active); in the assay on SK-MEL-2 melanoma it was 6.75% (active); with SN12C renal, -25.5% (active). Further, the growth was -10.6% (active) in the assay on TK-10 renal; -91.8% (active) with ACHN renal; -94.5% (active) with CAKI-1 renal; -27.4% (active) in the assay on CCRF-CEM leukemia; -45.4% (active) in the assay on MOLT-4 leukemia.

Consider `NC(=NCCCOc1ccc(F)cc1)Nc1ccc(I)cc1`, for which the growth in the assay with HCT-15 colon was 75.3%; in the assay with HT29 colon it was 38.2%; in the assay with SNB-75 CNS, 63.6%; in the assay on SNB-19 CNS, 78.1%; with U251 CNS, 78.6%; in the assay with PC-3 prostate, 59.1%. The growth was 38.2% in the assay on SK-MEL-5 melanoma; 82.8% in the assay with UACC-62 melanoma; 84.4% in the assay on LOX IMVI melanoma; 88.3% in the assay on SK-MEL-28 melanoma; 84.1% in the assay on SK-MEL-2 melanoma; 81% with SN12C renal. In addition, the growth in the assay with UO-31 renal was 59.2%; with TK-10 renal, 73%; in the assay with ACHN renal, 73.5%; with CAKI-1 renal, 74.5%; with CCRF-CEM leukemia, 79.3%; in the assay on MOLT-4 leukemia, 40.9%.

Turning to `COc1c(Cl)c2c(c(OC)c1OC)-c1ccc(SC)c(=O)cc1[C@@H](NC(=O)OCC(F)(F)F)CC2`, the growth was 9.54% (active) in the assay on HCT-15 colon; 13.5% in the assay with HT29 colon; 37.4% in the assay with SNB-75 CNS; 29.4% with SNB-19 CNS; 20.6% in the assay with U251 CNS; 24.7% in the assay with PC-3 prostate. For the same compound, the growth in the assay on SK-MEL-5 melanoma is -7.65% (active); in the assay with UACC-62 melanoma it was 34.4%; with LOX IMVI melanoma, 15.1%; in the assay on SK-MEL-2 melanoma, 46.3%; in the assay on EKVX NSCLC, 40%; with SN12C renal, 24.2%. For the same compound, the growth in the assay on UO-31 renal is 28.6%; in the assay with TK-10 renal, 44.5%; in the assay on ACHN renal it was 25.8%; in the assay on CAKI-1 renal, 15.6%; in the assay with CCRF-CEM leukemia, 4.8% (active); with MOLT-4 leukemia it was 3.85% (active).

On to `COc1cc(CC(=O)n2ncc3ccc(N)cc32)cc(OC)c1OC`, for which the growth was 88.2% in the assay with HCT-15 colon; 109% with HT29 colon; 87.3% in the assay on SNB-75 CNS; 101% in the assay on SNB-19 CNS; 98.4% with U251 CNS; 88.2% with PC-3 prostate. Besides, the growth in the assay on SK-MEL-5 melanoma was 92.9%; in the assay with UACC-62 melanoma it was 92.9%; with LOX IMVI melanoma it was 90.1%; in the assay on SK-MEL-2 melanoma it was 98%; in the assay with EKVX NSCLC, 91.8%; in the assay on SN12C renal, 107%. The growth with UO-31 renal is 70.2%; with TK-10 renal, 108%; with ACHN renal, 94.9%; in the assay on CAKI-1 renal it was 85.9%; in the assay on A498 renal, 97.4%; in the assay on CCRF-CEM leukemia it was 101%.

For the compound `COc1ccc(Cc2cnc(NC(=O)c3ccc4c(c3)OCCO4)s2)cc1`, the growth in the assay on HCT-15 colon is 7.26% (active); with HT29 colon, 2.59% (active); in the assay with SNB-75 CNS it was 17.9%; with SNB-19 CNS, 37.7%; in the assay on U251 CNS, 12.3%; with PC-3 prostate, 23.4%. The growth in the assay on SK-MEL-5 melanoma was -39.3% (active); in the assay with UACC-62 melanoma, 48.1%; in the assay with LOX IMVI melanoma, 29.3%; in the assay on SK-MEL-2 melanoma, 39.3%; in the assay with EKVX NSCLC it was 37.7%; in the assay on SN12C renal it was 30.7%. The growth with UO-31 renal is 54.8%; in the assay with TK-10 renal it was 41%; in the assay with ACHN renal, 27.9%; with CAKI-1 renal it was 27.8%; in the assay with A498 renal it was -6.31% (active); in the assay on CCRF-CEM leukemia, 13.5%. For the same compound, the growth with MOLT-4 leukemia was 11.6%.

Regarding `CC(Sc1nc2sc3c(c2c(=O)n1-c1ccc(Cl)cc1)CCCC3)C(=O)Nc1nc(-c2ccc(Br)cc2)cs1` (centres undefined), the growth with HCT-15 colon is 95.4%; with HT29 colon it was 94.7%; in the assay with SNB-75 CNS, 95.9%; in the assay with SNB-19 CNS, 96.6%; in the assay on U251 CNS, 97.2%; with PC-3 prostate, 95.6%. The growth in the assay with SK-MEL-5 melanoma was 97.4%; in the assay on UACC-62 melanoma, 88.9%; in the assay on LOX IMVI melanoma, 96.3%; with SK-MEL-28 melanoma, 105%; in the assay on SK-MEL-2 melanoma, 101%; in the assay with SN12C renal, 96.8%. Besides, the growth in the assay on UO-31 renal is 81.5%; with TK-10 renal, 99.5%; with ACHN renal, 106%; with CAKI-1 renal it was 94.4%; in the assay with CCRF-CEM leukemia, 105%; in the assay on MOLT-4 leukemia, 94.1%.

Take `COc1cc2nc(-c3ccc(C(F)(F)F)cc3)cc(OCCCN3CCOCC3)c2cc1OC`: the growth was 7.76% (active) with HCT-15 colon; 17.4% in the assay with HT29 colon; -9.47% (active) in the assay with SNB-75 CNS; 61% in the assay with SNB-19 CNS; 42.6% in the assay with U251 CNS; 42.1% with PC-3 prostate. The growth with SK-MEL-5 melanoma was -33.1% (active); in the assay with UACC-62 melanoma it was -26.1% (active); with LOX IMVI melanoma it was -82.1% (active); in the assay with SK-MEL-28 melanoma, 42.1%; in the assay on SK-MEL-2 melanoma it was 47.4%; in the assay on SN12C renal it was 41.3%. Further, the growth in the assay on UO-31 renal was 33%; with TK-10 renal, 96.6%; in the assay on ACHN renal, 34.3%; in the assay on CAKI-1 renal, -13.1% (active); with CCRF-CEM leukemia it was 37.5%; in the assay on MOLT-4 leukemia, 44.9%.

For the compound `O=C(Cn1c[n+](CC(=O)c2ccc(-c3ccccc3)cc2)c2ccccc21)Nc1cccc2cccnc12`, the growth with HCT-15 colon was 95.9%; in the assay on HT29 colon, 7.47% (active); with SNB-75 CNS, -6.7% (active); in the assay on SNB-19 CNS, 7.73% (active); in the assay with U251 CNS it was 20.6%; in the assay on PC-3 prostate it was 12.9%. The growth with SK-MEL-5 melanoma was -35.1% (active); with UACC-62 melanoma, -32.3% (active); in the assay on LOX IMVI melanoma, -45.5% (active); with SK-MEL-2 melanoma it was 19.4%; in the assay with EKVX NSCLC it was 47.6%; with SN12C renal, 14.9%. In addition, the growth in the assay with UO-31 renal was 67.9%; in the assay with TK-10 renal it was 88.5%; in the assay with ACHN renal, 90.1%; in the assay on CAKI-1 renal it was 44.8%; with CCRF-CEM leukemia, 10.5%; in the assay with MOLT-4 leukemia, 11.4%.
